# PubChem BioAssay AID602141 (Sanford-Burnham Center for Chemical Genomics, 2011)
# “And” between values parts separate entries of the source, which are not always exact repeats. Equal entries are not always repeated. About 1,300 (0.36%) of roughly 360,000 compounds were called active. What follows is part of a selection rich in actives, with near analogues and random picks from the rest. Unmarked numbers belong to inactive results.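 Rule for the calls: active = corrected activity change at or below -50% at 5 µM; inactive = the rest.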
# Assay: KKLEB cell viability reduction – uHTS, fluorescence assay plates, cytotoxicity control for CF NF-kB inhibitor project, primary screen (AID 602141)
# Conditions: KKLEB CF airway cells viability, ATPlite luminescence, overnight; at 5 µM; stronger effect = lower value; cells stimulated with P. aeruginosa culture filtrate
row,SMILES,activity change (cytotoxicity)
1,CCCn1nnnc1NCc1ccc(OC)cc1,5.9%
2,CC(=O)Nc1ccc(S(=O)(=O)N2CCn3cccc3C2C)cc1 (stereo not given),-3.5%
3,CCOC(=O)c1c(C)[nH]c(C)c1C(=O)CSc1nc(N)cc(N)n1,13.1%
4,Cc1c(NC(=O)CN(C)CC(=O)Nc2ccc(F)c(F)c2F)c(=O)n(-c2ccccc2)n1C,5.4%
5,COC(=O)c1ccc(S(=O)(=O)NCc2ccccc2)n1C,9.6%
6,Cc1cc(C)c2c(=O)n3c(nc2c1)C(CC(C)C)NC(=O)c1cc2ccccc2cc1-3 (stereo not given),-9%
7,Fc1ccc(-c2ccc(CNCc3ccccn3)o2)cc1Cl,5.4%
8,Cc1ccc(CS(=O)(=O)c2ncc(Cl)c(C(=O)Nc3nnc(C)s3)n2)cc1,-93.7% (active)
9,CCOC(=O)c1c(C)[nH]c2c1-c1ccccc1C(=O)C2=O,-91.6% (active)
10,Fc1ccc(OCc2nn3c(Cn4nnc5ccccc54)nnc3s2)cc1,-11.4%
11,O=C(Nc1cccc(C(=O)NC2CC2)c1)c1ccc(F)c(S(=O)(=O)N2CCOCC2)c1,-2.3%
12,Cc1cc(C)cc(NC(=O)N(C)Cc2ccccc2)c1,1.9%
13,CCNC(=O)CC1C(=O)N(c2ccc(F)cc2)C(=O)N1CCc1sccc1C (stereo not given),15.4%
14,COc1cccc2c1C(=O)c1c(O)c3c(c(O)c1C2=O)CC(O)(C(C)=NNC(=O)c1ccc(Cl)c(Cl)c1)CC3OC1CC(N)C(O)C(C)O1 (stereo not given),-53.3% (active)
15,Cc1ccc(-c2cc(N)on2)cc1,-5.6%
16,O=C(NCC(F)(F)F)c1ccc(S(=O)(=O)NCCc2ccc3c(c2)OCCO3)cc1,19.2%
17,COC(=O)c1ccc(C(=O)Nc2cc(Cl)ccc2Cl)cc1NC(=O)c1ccccc1C,-62.7% (active)
18,Cc1cccc(C(=O)O)c1[N+](=O)[O-],14%
19,CC(=O)c1cccc(-c2cnc3c(NC=O)cc(-c4ccc(N(C)C)cc4)cn23)c1,-27.1%
20,C=CCOc1nc2c(c(=O)n(C)c(=O)n2C)n1Cc1ccc(Cl)cc1Cl,9.5%
21,O=C(NNC(=O)c1ccc(-n2cncn2)c([N+](=O)[O-])c1)c1ccccc1,9.1%
22,CC(C)Nc1nc(NCCOc2ccccc2Cl)c2sccc2n1,-5.6%
23,COCCNC(=O)C1(C)CCCN(Cc2cccc(F)c2)C1 (stereo not given),6.2%
24,Clc1ccc(COn2c(-c3ccc(Cl)cc3Cl)nc3ncccc32)cc1,1.3%

row,SMILES,activity change (cytotoxicity)
1,CCCN(CCC)C(=S)Nc1cc(C(=O)OC)ccc1C(=O)OC,-5.9%
2,O=C(Nc1ccc(Br)cc1)c1cc(S(=O)(=O)Nc2ccccn2)ccc1Cl,-6.3%
3,CC(=O)NC(c1cccc(F)c1)c1nc(-c2cccc(F)c2)cs1 (stereo not given),-3.6%
4,Cc1cccc(-n2ncc(Cl)c(Cl)c2=O)c1,-97.1% (active)
5,CCOc1ccc(C(=O)NC(C(=O)NCc2ccccn2)C(C)C)cc1 (stereo not given),-1.5%
6,CN(CC(=O)NCC(c1ccccc1)N1CCCC1)S(=O)(=O)c1ccc(Cl)cc1 (stereo not given),16%
7,Cc1ccc(C)c(NC(CC(=O)c2ccccc2)C(=O)OCC(=O)c2cccs2)c1 (stereo not given),5.7%
8,O=C(OC12CC3CC(CC(C3)C1)C2)c1ccc(NCc2cc(O)ccc2O)cc1,-63.4% (active)
9,O=C(Nc1cc(S(=O)(=O)N2CCCCC2)ccc1Cl)C1COc2ccccc2O1 (stereo not given),-14%
10,Cc1ccc(/C=N/NC(=O)Cn2ccc(C(F)(F)F)n2)o1,10.5%
11,CCN1CCC2(CC1)N=C(c1ccc(F)cc1)C(=S)N2C(=O)c1ccc(C)cc1,2.3%
12,Cc1ccc(C(NC(=O)C2CCN(CCOc3ccc(Cl)cc3Cl)CC2)c2ccccn2)cc1 (stereo not given),-0.6%
13,COc1ccc(C(CC(=O)Nc2ccc(C)cc2)NC(=O)C(F)(F)F)cc1 (stereo not given),6.9%
14,COc1cc(NC(=O)c2cncc(-c3ccc(C#N)cc3)c2)cc(C(=O)Nc2cccc(C(F)(F)F)c2)c1,7.5% and 5.1%
15,O=C(Nc1ccc(S(=O)(=O)N2CCCCCC2)cc1)c1c(F)cccc1F,5.1%
16,CCC/C(O)=C1\C(=O)CC(C)(C)CC1=Nc1ccccc1OC,21.9%
17,O=C(NCC1CCCO1)c1cc2c([nH]c3ccccc32)c(-c2ccc(F)cc2)n1 (stereo not given),-5.3%
18,COc1ccc(C(=O)CCC(=O)Nc2cccnc2)c(OC)c1,-8.9%
19,Oc1cccc2ccc(/C=C/c3ccc(Br)s3)nc12,-93.8% (active)
20,Cc1noc(C)c1C(=O)OC(C)C(=O)Nc1ccc2c(c1)OCO2 (stereo not given),1.3%
21,Cc1ccc(CNC(=O)COc2ccc(S(=O)(=O)NC(C)C)cc2)cc1,-0.1%
22,Cc1cnc(C(=O)Oc2cccc(Cl)c2Cl)cn1,14.6%
23,CC(C)NC(=O)C1(C)CCCCCN1C(=O)c1ccc(-c2ccccc2)cc1 (stereo not given),-2%
24,O=S(=O)(Nc1ccccc1N1CCOCC1)c1ccc(Cl)s1,1.7%

row,SMILES,activity change (cytotoxicity)
1,CSc1ccc(CNC(=O)c2ccc(NC(=O)C3=CSCCO3)cc2)cc1,-31.3%
2,CC(=O)NC(C(=O)NCC(N)=O)C(C)C (stereo not given),-4.4%
3,COc1cccc(NCCC(=O)c2cccc([N+](=O)[O-])c2)c1,1.2%
4,O=C(NCC(=O)N1CCN(c2ccccc2F)CC1)c1cccs1,10.7%
5,Cc1ccnc(SCC(=O)Nc2cccc(S(=O)(=O)N3CCOCC3)c2)n1,7.3%
6,COc1cccc(OC)c1C(=O)Nc1ccc(Cc2ccncc2)cc1,-3.9%
7,Cn1c(CCNS(=O)(=O)c2ccc(F)cc2)nnc1SCc1cccnc1,-4.1%
8,CN(CC(=O)NNC(=O)CNC(=O)c1ccccc1Cl)S(=O)(=O)c1ccc(Cl)cc1,-61.3% (active)
9,O=C(NCCSc1ncc(-c2ccccc2)[nH]1)c1ccco1,0.1%
10,COC(=O)C1CCCCN1C(=O)c1ccc(OC2CCN(C(C)=O)CC2)c(OC)c1 (stereo not given),2.5%
11,CCn1c(SCC(=O)Nc2ccc(Br)cc2)nc2sc3c(c2c1=O)CCN(C)C3,9.6%
12,O=C(CCN1CCCCC1)N=Nc1c(O)[nH]c2ccccc12,-4.3%
13,O=C(CCl)N(Cc1cccc([N+](=O)[O-])c1)c1cccc(Cl)c1,-96.2% (active)
14,COc1cccc(OCc2cc(/C=N/NC(=O)c3nc(Cl)c(Cl)c(N)c3Cl)ccc2OC)c1,-5.4%
15,CC1=CCC2C(=O)N(c3cccc(C(=O)NC(C)c4ccccc4)c3)C(=O)C2C1 (stereo not given),-1.1%
16,CCN(CC)c1nc(-c2ccccc2)cc(C(F)(F)F)c1C#N,9.1%
17,CCCCC(=O)Nc1c2c(nn1-c1ccc([N+](=O)[O-])cc1)CS(=O)(=O)C2,-15.2%
18,O=C(NCCCN1CCCCC1)C1CC(=O)N(CCc2ccccc2)C1 (stereo not given),-3.7%
19,CCCc1ccc(OCCNC(=O)c2ccccc2Br)cc1,-6.1%
20,CCCCN=C1C([N+](=O)[O-])=CC=C2C1=NC1(CCCCC1)N2O,-4.3%
21,COc1ccc(-c2cc(C(F)(F)F)nc(S(C)(=O)=O)n2)cc1OC,-78.4% (active)
22,COc1cccc(C(=O)Oc2cc(C)[nH]c(=O)c2[N+](=O)[O-])c1,0.5%
23,COc1ccc(C(N)c2csc(NC(=O)Nc3cccc(C(F)(F)F)c3)n2)cc1 (stereo not given),-18.3%
24,CC(C)C[C@H]1CN=C(Nc2ccccc2)N1CC1CCCCC1,3.3%

row,SMILES,activity change (cytotoxicity)
1,COC(=O)C1=C(NC(=O)C(C)(C)C)CCS1,2.3%
2,Cc1ccc(S(=O)(=O)N(CC(=O)Nc2cccc([N+](=O)[O-])c2)Cc2ccc(Cl)cc2)cc1,10.5%
3,Cn1ccnc1-c1nnn(-c2ccc(F)cc2)n1,-12.5%
4,Cc1cc2c(C)nc(N/N=C/c3ccccc3)nc2o1,16.3%
5,CN(c1ccc2nc3ccccc3c(=O)n2n1)C1CCCCC1,-54.1% (active)
6,C/C(=N\NC(=O)c1cc2c(s1)CCC(C)C2)c1cccnc1 (stereo not given),8.5%
7,O=C(C1CCN(S(=O)(=O)c2ccc(Br)s2)CC1)N1CCN(C2CCCCC2)CC1,13.7%
8,CC(=O)OC(C)C[N+](C)(C)C (stereo not given),3.7%
9,CO[C@@H]1[C@@H](OC(N)=O)[C@@H](O)C(Oc2ccc3c(O)c(NC(=O)c4ccc(O)c(CC=C(C)C)c4)c(=O)oc3c2C)OC1(C)C (stereo not given in full),44.1%
10,c1ccc2c(c1)OCC(c1nn3cnnc3s1)O2 (stereo not given),0.1%
11,O=[N+]([O-])c1cc(S(=O)(=O)Nc2cccc(Cl)c2)ccc1N=Nc1c(O)[nH]c2ccccc12,-80% (active)
12,COc1ccc(NC(=O)/C(Cl)=C(/Cl)S(=O)Cc2ccc(C)cc2)cn1 (stereo not given),-105% (active)
13,COC(=O)c1ccc(CNC(=O)C2CCC(=O)N(Cc3ccccn3)C2)cc1 (stereo not given),-4.5%
14,CC(=O)Nc1ccc(SCC(=O)NC(=O)c2ccc(Cl)cc2)cc1,8%
15,O=C(CSc1nc2nccnc2c(=O)n1Cc1cccs1)Nc1ccccc1F,-10.3%
16,O=C(NC(Nc1nc2ccc([N+](=O)[O-])cc2s1)(C(F)(F)F)C(F)(F)F)c1ccccc1,-70.6% (active)
17,Cc1csc(NC(=O)CSc2ccc(-c3ccc(F)cc3)nn2)n1,8.5%
18,COc1cc(C(=O)N(C)Cc2cccc(OC)c2OC)ccc1OCC(=O)Nc1cccc(C(F)(F)F)c1,7.7%
19,O=C(CC(O)(C(F)(F)F)C(F)(F)F)Nc1ccc(Cl)c(Cl)c1,-59% (active)
20,CCN1CCN(C(=O)CN(C)S(=O)(=O)c2ccc(OC)cc2)CC1,3.4%
21,CC(C)OC(=O)c1ccc(NCc2cc(O)ccc2O)cc1Cl,-51.3% (active)
22,CCOc1ccc(NC(=O)CSc2nc3ccccc3c(=O)n2Cc2cccs2)cc1,-54.6% (active)
23,CN(C)/C=C(/C(=O)c1ccc(Cl)c(Cl)c1)c1nnnn1-c1ccccc1,7.2%
